# Assay results: PubChem BioAssay (EPA / NIEHS)
# Records with an inconclusive call do not appear. Calls of active or inactive are those of the source. The calls were made as follows, unless noted: active = hit-call score of the fitted dose curve at least 0.9, where 1 is the maximum; inconclusive = response in the unintended direction; inactive = score below 0.9.
# Columns and labels:
# [1] = biological target: human Peroxisome Proliferator-activated Receptor alpha (PPARa), PPARA (gene 5465) (UniProt Q07869); assay: ATG_PPARa_TRANS: Attagene TRANS-FACTORIAL HepG2 Assay for human Peroxisome Proliferator-activated Receptor alpha (PPARa) (AID 2283001)
# Chain of human Peroxisome Proliferator-activated Receptor alpha (PPARa), PPARA (gene 5465) (Q07869 whole entry, looked up, the tested form may be a part): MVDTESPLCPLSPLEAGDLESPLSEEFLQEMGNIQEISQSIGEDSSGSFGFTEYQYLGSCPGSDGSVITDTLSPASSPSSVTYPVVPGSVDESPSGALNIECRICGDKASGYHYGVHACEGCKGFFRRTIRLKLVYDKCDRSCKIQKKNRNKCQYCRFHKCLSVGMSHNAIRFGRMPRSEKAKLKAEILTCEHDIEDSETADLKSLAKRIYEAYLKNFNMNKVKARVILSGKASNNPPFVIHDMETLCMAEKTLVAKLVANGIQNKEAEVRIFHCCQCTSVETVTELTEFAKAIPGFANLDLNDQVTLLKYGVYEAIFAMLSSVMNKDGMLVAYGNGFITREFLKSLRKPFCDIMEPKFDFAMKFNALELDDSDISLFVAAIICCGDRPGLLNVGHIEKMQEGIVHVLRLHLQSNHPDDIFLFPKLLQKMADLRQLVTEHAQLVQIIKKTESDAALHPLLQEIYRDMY
# How it was run: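 HepG2 cells transiently transfected with multiplexed GAL4-UAS reporter units and chimeric NR-Gal4 constructs were dosed for 24 h. Reporter mRNA was measured by RT-PCR with fluorescent labelling and capillary electrophoresis; gain of signal fitted against DMSO.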
# [2] = biological target: human Peroxisome Proliferator-activated Receptor delta (PPARd), PPARD (gene 5467) (UniProt Q03181); assay: ATG_PPARd_TRANS: Attagene TRANS-FACTORIAL HepG2 Assay for human Peroxisome Proliferator-activated Receptor delta (PPARd) (AID 2283002)
# Chain of human Peroxisome Proliferator-activated Receptor delta (PPARd), PPARD (gene 5467) (Q03181 whole entry, looked up, the tested form may be a part): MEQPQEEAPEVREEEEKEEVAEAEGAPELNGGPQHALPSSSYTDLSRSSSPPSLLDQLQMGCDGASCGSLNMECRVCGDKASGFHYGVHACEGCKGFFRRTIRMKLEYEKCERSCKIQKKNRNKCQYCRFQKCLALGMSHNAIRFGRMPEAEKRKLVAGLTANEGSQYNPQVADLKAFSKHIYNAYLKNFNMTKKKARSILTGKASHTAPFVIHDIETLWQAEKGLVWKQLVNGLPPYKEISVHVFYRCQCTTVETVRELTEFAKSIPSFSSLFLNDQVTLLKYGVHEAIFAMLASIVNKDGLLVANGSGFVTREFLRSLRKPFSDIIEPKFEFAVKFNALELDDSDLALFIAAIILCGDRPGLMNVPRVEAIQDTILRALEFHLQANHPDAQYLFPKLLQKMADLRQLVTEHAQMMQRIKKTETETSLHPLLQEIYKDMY
# How it was run: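 Measured quantity: GAL4-UAS reporter transcript induction in HepG2 after 24 h chemical dosing, with NR-Gal4 chimeras supplied by transient transfection. Detection by RT-PCR and capillary electrophoresis; upward fit against DMSO.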
# [3] = biological target: Nuclear receptor subfamily 1 group I member 2 (Homo sapiens) (UniProt O75469); assay: ATG_PXR_TRANS: Attagene TRANS-FACTORIAL HepG2 Assay for human Pregnane X Receptor (PXR) (AID 2283008)
# Chain of Nuclear receptor subfamily 1 group I member 2 (Homo sapiens) (O75469 whole entry, looked up, the tested form may be a part): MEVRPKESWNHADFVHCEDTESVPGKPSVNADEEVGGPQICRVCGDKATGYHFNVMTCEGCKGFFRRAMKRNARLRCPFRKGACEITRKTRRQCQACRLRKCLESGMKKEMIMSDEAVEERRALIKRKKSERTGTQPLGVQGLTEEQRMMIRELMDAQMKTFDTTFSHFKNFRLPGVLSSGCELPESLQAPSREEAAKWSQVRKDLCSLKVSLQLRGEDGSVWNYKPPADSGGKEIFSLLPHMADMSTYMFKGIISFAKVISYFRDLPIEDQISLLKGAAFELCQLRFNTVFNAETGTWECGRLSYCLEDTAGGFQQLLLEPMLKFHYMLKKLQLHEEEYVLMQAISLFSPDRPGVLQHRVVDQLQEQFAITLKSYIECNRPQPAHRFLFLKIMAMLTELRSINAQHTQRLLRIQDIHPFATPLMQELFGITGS
# How it was run: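 Read-out is fluorescence of labelled reporter cDNA fragments separated by capillary electrophoresis after RT-PCR and HpaI digestion. Source: HepG2 cells carrying PXR-GAL4/UAS reporter constructs, treated 24 h; activity fitted upward relative to DMSO.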
# [4] = biological target: human RAR-related Orphan Receptor gamma (RORg), RORC (gene 6097) (UniProt P51449); assay: ATG_RORg_TRANS: Attagene TRANS-FACTORIAL HepG2 Assay for human RAR-related Orphan Receptor gamma (RORg) (AID 2283011)
# Chain of human RAR-related Orphan Receptor gamma (RORg), RORC (gene 6097) (P51449 whole entry, looked up, the tested form may be a part): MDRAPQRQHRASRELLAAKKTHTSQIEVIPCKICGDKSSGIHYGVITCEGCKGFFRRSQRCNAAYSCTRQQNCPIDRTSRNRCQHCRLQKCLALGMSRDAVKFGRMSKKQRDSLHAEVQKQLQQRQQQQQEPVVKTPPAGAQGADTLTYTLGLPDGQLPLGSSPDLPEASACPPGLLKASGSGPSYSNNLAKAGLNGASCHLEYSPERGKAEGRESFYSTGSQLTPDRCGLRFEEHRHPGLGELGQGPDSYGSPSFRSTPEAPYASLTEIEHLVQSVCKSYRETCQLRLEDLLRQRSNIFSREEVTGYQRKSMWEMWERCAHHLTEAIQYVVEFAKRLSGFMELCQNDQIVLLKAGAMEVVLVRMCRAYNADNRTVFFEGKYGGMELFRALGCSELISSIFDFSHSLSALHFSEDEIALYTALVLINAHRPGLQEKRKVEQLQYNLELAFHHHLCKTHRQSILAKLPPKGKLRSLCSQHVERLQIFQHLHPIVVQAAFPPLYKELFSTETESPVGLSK
# How it was run: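 Readout: reporter transcript induction (RT-PCR, fluorescent primer extension, capillary electrophoresis) after 24 h compound exposure of transiently transfected HepG2 cells carrying a RORg-Gal4 chimera and GAL4-UAS reporters; DMSO served as baseline, with increasing signal fitted.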
# [5] = biological target: Retinoic acid receptor RXR-alpha (Homo sapiens) (UniProt P19793); assay: ATG_RXRa_TRANS: Attagene TRANS-FACTORIAL HepG2 Assay for human Retinoid X Receptor alpha (RXRa) (AID 2283012)
# Chain of Retinoic acid receptor RXR-alpha (Homo sapiens) (P19793 whole entry, looked up, the tested form may be a part): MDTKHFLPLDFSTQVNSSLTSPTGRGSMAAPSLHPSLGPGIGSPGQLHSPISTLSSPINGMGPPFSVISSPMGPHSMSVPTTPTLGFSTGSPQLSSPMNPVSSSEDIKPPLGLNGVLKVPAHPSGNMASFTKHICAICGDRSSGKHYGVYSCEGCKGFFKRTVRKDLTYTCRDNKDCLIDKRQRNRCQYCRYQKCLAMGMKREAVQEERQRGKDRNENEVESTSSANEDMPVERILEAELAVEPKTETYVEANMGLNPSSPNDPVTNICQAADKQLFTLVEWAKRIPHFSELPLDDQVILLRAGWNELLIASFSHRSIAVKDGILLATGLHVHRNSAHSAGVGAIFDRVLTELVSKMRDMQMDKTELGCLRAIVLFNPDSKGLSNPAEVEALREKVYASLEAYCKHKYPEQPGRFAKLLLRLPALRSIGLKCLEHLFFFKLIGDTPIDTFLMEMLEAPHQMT
# How it was run: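 HepG2 cells transiently transfected with multiplexed GAL4-UAS reporter units and chimeric NR-GAL4 fusions, dosed 24 h. Reporter mRNA measured by RT-PCR, FAM labelling, HpaI digestion and capillary electrophoresis; gain-of-signal fitted relative to DMSO baseline.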
# [6] = biological target: human Thyroid Receptor alpha (THRa1), THRA (gene 7067) (UniProt P10827); assay: ATG_THRa1_TRANS: Attagene TRANS-FACTORIAL HepG2 Assay for human Thyroid Receptor alpha (THRa1) (AID 2283014)
# Chain of human Thyroid Receptor alpha (THRa1), THRA (gene 7067) (P10827 whole entry, looked up, the tested form may be a part): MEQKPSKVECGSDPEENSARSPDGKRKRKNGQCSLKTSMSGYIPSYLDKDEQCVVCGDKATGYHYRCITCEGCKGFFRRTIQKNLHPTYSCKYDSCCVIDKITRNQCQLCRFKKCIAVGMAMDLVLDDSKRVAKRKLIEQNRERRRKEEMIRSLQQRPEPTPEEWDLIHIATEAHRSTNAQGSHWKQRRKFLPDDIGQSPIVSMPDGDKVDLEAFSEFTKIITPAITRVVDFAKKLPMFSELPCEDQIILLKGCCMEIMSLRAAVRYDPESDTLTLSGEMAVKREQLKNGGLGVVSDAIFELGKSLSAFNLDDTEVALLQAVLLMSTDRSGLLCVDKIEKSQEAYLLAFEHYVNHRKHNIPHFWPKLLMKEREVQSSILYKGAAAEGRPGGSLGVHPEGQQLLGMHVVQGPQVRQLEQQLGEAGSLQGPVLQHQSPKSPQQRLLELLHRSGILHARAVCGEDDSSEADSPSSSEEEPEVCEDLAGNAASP
# How it was run: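 HepG2 cells transiently transfected with multiplexed GAL4-UAS reporter units for exogenous chimeric THRa1-Gal4; reporter mRNA measured 24 h after dosing by RT-PCR, 6-FAM labelling, HpaI digestion and capillary electrophoresis. Gain-of-signal fitted versus DMSO baseline.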
# [7] = biological target: human RAR-related Orphan Receptor beta (RORb), RORB (gene 6096) (UniProt Q92753); assay: ATG_RORb_TRANS: Attagene TRANS-FACTORIAL HepG2 Assay for human RAR-related Orphan Receptor beta (RORb) (AID 2283010)
# Chain of human RAR-related Orphan Receptor beta (RORb), RORB (gene 6096) (Q92753 whole entry, looked up, the tested form may be a part): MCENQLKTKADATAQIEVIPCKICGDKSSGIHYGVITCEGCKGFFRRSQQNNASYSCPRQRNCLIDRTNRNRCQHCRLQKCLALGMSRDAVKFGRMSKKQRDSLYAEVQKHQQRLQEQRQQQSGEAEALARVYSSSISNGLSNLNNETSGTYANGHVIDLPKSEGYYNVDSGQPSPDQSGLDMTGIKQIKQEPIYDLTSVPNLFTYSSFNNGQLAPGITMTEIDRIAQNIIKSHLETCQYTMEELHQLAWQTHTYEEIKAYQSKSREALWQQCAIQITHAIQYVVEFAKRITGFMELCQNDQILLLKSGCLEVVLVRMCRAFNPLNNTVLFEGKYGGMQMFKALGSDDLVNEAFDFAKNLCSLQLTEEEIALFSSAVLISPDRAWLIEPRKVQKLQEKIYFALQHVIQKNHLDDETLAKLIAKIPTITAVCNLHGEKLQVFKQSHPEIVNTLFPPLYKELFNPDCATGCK
# How it was run: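 HepG2 cells were transiently transfected with multiplexed GAL4-UAS reporter units expressing chimeric nuclear receptor–GAL4 proteins, then dosed for 24 h. Reporter mRNA was quantified by RT-PCR with fluorescent labelling and capillary electrophoresis; gain of signal was fitted relative to DMSO.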
# [8] = biological target: human Retinoid X Receptor beta (RXRb), RXRB (gene 6257) (UniProt P28702); assay: ATG_RXRb_TRANS: Attagene TRANS-FACTORIAL HepG2 Assay for human Retinoid X Receptor beta (RXRb) (AID 2283013)
# Chain of human Retinoid X Receptor beta (RXRb), RXRB (gene 6257) (P28702 whole entry, looked up, the tested form may be a part): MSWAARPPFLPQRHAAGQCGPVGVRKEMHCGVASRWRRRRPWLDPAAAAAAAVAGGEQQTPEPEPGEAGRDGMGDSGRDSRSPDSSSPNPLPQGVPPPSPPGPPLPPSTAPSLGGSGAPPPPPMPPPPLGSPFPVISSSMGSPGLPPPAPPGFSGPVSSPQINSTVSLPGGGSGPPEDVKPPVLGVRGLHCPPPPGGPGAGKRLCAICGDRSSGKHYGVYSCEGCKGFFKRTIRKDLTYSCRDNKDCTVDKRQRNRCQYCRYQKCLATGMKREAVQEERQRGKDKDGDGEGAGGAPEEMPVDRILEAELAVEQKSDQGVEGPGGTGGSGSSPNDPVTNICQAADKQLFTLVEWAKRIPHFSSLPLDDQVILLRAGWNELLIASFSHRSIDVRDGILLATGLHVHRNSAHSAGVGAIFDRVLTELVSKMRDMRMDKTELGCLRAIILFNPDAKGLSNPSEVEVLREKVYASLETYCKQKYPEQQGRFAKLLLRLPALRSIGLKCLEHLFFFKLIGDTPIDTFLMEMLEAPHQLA
# How it was run: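 HepG2 cells transiently transfected with multiplexed reporter units driven by GAL4-UAS and exogenous chimeric NR-Gal4 proteins; treated 24 h. Reporter mRNA measured by RT-PCR, 6-FAM labelling and capillary electrophoresis; gain-of-signal fitted versus DMSO baseline.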
# [9] = biological target: Peroxisome proliferator-activated receptor gamma (Homo sapiens) (UniProt P37231); assay: ATG_PPARg_TRANS: Attagene TRANS-FACTORIAL HepG2 Assay for human Peroxisome Proliferator-activated Receptor-gamma (PPARg) (AID 2283007)
# Chain of Peroxisome proliferator-activated receptor gamma (Homo sapiens) (P37231 whole entry, looked up): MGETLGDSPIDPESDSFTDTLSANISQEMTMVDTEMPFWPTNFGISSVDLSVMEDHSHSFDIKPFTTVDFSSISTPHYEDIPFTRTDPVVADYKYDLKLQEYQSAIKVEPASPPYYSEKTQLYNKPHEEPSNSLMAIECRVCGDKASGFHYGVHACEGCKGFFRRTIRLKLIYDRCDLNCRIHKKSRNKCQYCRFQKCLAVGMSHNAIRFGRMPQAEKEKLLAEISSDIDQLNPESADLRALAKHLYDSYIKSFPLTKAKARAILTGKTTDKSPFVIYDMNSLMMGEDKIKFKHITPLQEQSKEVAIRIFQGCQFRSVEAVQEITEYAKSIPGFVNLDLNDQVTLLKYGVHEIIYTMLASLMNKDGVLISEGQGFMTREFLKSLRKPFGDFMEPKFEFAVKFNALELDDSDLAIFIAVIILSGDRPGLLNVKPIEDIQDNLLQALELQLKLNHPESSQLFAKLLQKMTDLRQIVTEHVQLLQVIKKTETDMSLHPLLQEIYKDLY
# How it was run: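 Human hepatoma HepG2, transient MRTU transfection, 24 h treatment. mRNA reporter signal by RT-PCR plus capillary electrophoresis, fluorescence detection; fitted for increase over DMSO negative control.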
# [10] = read-out: Intercellular Adhesion Molecule 1 (ICAM1), ICAM1 (gene 3383); assay: BSK_3C_ICAM1: BioMAP Diversity Plus: 3C Assay for Intercellular Adhesion Molecule 1 (ICAM1) Biomarker Activity (AID 2283003; active = hit-call score of the fitted dose curve at least 0.9, where 1 is the maximum; inactive = score below 0.9); conditions: primary human endothelial cells (HUVEC); actives raise or lower the signal
# How it was run: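 Primary human umbilical vein endothelial cells in the BioMAP 3C system were exposed to chemicals for 24 h, then ICAM-1 was quantified by ELISA. Activity was fitted bidirectionally against the DMSO negative control baseline.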
# [11] = BSK_3C_Proliferation: Cell Proliferation Assessment in the BioMAP Diversity Plus: 3C Assay (AID 2283006; active = hit-call score of the fitted dose curve at least 0.9, where 1 is the maximum; inactive = score below 0.9;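 as to AC50: potency may reflect either rise or fall in cell number versus DMSO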); conditions: primary human endothelial cells (HUVEC)
# How it was run: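 Human umbilical vein endothelial cells were grown sub-confluent and exposed to chemical for 48 h, then fixed with 10% TCA and stained with 0.1% sulforhodamine B; absorbance at 560 nm gave relative cell number, fitted bidirectionally against DMSO baseline.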
# [12] = read-out: E-selectin (Homo sapiens) (UniProt P16581); assay: BSK_3C_Eselectin: BioMAP Diversity Plus: 3C Assay for Eselectin Biomarker Activity (AID 2283015; active = hit-call score of the fitted dose curve at least 0.9, where 1 is the maximum; inactive = score below 0.9;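 also: cell surface E-selectin protein quantified by ELISA 24 h after dosing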); conditions: primary human endothelial cells (HUVEC); actives raise or lower the signal
# How it was run: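 Primary human umbilical vein endothelial cells (3C system) were dosed with chemical and cell-surface E-selectin measured by ELISA 24 h later. Bidirectional curve fitting used DMSO as negative control and baseline.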
# [13] = read-out: Interleukin-1 alpha (IL1a), IL1A (gene 3552); assay: BSK_BE3C_IL1a: BioMAP Diversity Plus: BE3C Assay for Interleukin-1 alpha (IL1a) Biomarker Activity (AID 2283016; active = hit-call score of the fitted dose curve at least 0.9, where 1 is the maximum; inactive = score below 0.9); conditions: primary human bronchial epithelial cells; actives raise or lower the signal
# How it was run: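 Human primary bronchial epithelial cells (BE3C system) were dosed with compound and IL-1a measured by ELISA 24 h later. Activity was fitted bidirectionally against DMSO baseline; cytotoxicity was tracked in parallel cultures by SRB total-protein staining.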
# [14] = read-out: Monocyte Chemoattractant Protein-1 (MCP1), CCL2 (gene 6347); assay: BSK_3C_MCP1: BioMAP Diversity Plus: 3C Assay for Monocyte Chemoattractant Protein-1 (MCP1) Biomarker Activity (AID 2283017; active = hit-call score of the fitted dose curve at least 0.9, where 1 is the maximum; inactive = score below 0.9); conditions: primary human endothelial cells (HUVEC); actives raise or lower the signal
# How it was run: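 Primary human umbilical vein endothelial cells (3C system) were exposed to test chemical for 24 h, after which MCP-1 was quantified by ELISA. Activity was fitted bidirectionally against DMSO as negative control and baseline.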
# [15] = read-out: Monocyte Chemoattractant Protein-1 (MCP1), CCL2 (gene 6347); assay: BSK_4H_MCP1: BioMAP Diversity Plus: 4H Assay for Monocyte Chemoattractant Protein-1 (MCP1) Biomarker Activity (AID 2283018; active = hit-call score of the fitted dose curve at least 0.9, where 1 is the maximum; inactive = score below 0.9); conditions: primary human endothelial cells (HUVEC); actives raise or lower the signal
# How it was run: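 Human umbilical vein endothelial cells (4H system) dosed with chemical; MCP-1 measured by ELISA 24 h after dosing. Bidirectional curve fitting against DMSO negative control as baseline; parallel SRB total-protein staining tracks overt cytotoxicity.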
# [16] = read-out: Human Leukocyte Antigen - DR isotype (HLADR), HLA-DRA (gene 3122); assay: BSK_3C_HLADR: BioMAP Diversity Plus: 3C Assay for Human Leukocyte Antigen - DR isotype (HLADR) Biomarker Activity (AID 2283019; active = hit-call score of the fitted dose curve at least 0.9, where 1 is the maximum; inactive = score below 0.9;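 also: ELISA of cell-surface HLA-DR on HUVEC 24 h after dosing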); conditions: primary human endothelial cells (HUVEC); actives raise or lower the signal
# How it was run: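 Primary human umbilical vein endothelial cells (3C system) were dosed with compound and cell-surface HLA-DR was quantified by ELISA at 24 h. Activity was fitted bidirectionally against DMSO as negative control and baseline.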
# [17] = read-out: Interleukin-8 (IL8), CXCL8 (gene 3576); assay: BSK_3C_IL8: BioMAP Diversity Plus: 3C Assay for Interleukin-8 (IL8) Biomarker Activity (AID 2283020; active = hit-call score of the fitted dose curve at least 0.9, where 1 is the maximum; inactive = score below 0.9); conditions: primary human endothelial cells (HUVEC); actives raise or lower the signal
# How it was run: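 Primary human umbilical vein endothelial cells (3C system) were exposed to test chemical for 24 h, then IL-8 was quantified by ELISA. Responses were fitted bidirectionally against DMSO vehicle as baseline.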
# [18] = biological target: human Retinoic Acid Receptor beta (RARb), RARB (gene 5915) (UniProt P10826); assay: ATG_RARb_TRANS: Attagene TRANS-FACTORIAL HepG2 Assay for human Retinoic Acid Receptor beta (AID 2283004)
# How it was run: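 HepG2 cells transiently transfected with multiplexed GAL4-UAS reporter units expressing chimeric NR–Gal4 fusions; 24 h compound exposure. Reporter mRNA quantified by RT-PCR, 6-FAM labelling, HpaI digestion and capillary electrophoresis; gain-of-signal fitted against DMSO baseline.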
# [19] = biological target: Retinoic acid receptor alpha (Homo sapiens) (UniProt P10276); assay: ATG_RARa_TRANS: Attagene TRANS-FACTORIAL HepG2 Assay for human Retinoic Acid Receptor alpha (RARa) (AID 2283005)
# How it was run: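 HepG2 cells transiently transfected with multiple reporter units expressing chimeric RARα-GAL4 fusion, with GAL4-UAS-driven reporters. After 24 h compound exposure, reporter mRNA induction quantified by RT-PCR and capillary electrophoresis with fluorescent labeling; gain-of-signal fitted relative to DMSO control.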
# [20] = biological target: human Retinoic Acid Receptor gamma (RARg), RARG (gene 5916) (UniProt P13631); assay: ATG_RARg_TRANS: Attagene TRANS-FACTORIAL HepG2 Assay for human Retinoic Acid Receptor gamma (RARg) (AID 2283009)
# How it was run: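 HepG2 cells transiently transfected with multiplexed reporter units expressing chimeric RARg-GAL4 and GAL4-UAS-driven reporters; 24 h compound exposure. Reporter mRNA quantified by RT-PCR with fluorescent labelling and capillary electrophoresis; gain-of-signal fitted relative to DMSO baseline.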
# Chain of E-selectin (Homo sapiens) (P16581 whole entry, looked up): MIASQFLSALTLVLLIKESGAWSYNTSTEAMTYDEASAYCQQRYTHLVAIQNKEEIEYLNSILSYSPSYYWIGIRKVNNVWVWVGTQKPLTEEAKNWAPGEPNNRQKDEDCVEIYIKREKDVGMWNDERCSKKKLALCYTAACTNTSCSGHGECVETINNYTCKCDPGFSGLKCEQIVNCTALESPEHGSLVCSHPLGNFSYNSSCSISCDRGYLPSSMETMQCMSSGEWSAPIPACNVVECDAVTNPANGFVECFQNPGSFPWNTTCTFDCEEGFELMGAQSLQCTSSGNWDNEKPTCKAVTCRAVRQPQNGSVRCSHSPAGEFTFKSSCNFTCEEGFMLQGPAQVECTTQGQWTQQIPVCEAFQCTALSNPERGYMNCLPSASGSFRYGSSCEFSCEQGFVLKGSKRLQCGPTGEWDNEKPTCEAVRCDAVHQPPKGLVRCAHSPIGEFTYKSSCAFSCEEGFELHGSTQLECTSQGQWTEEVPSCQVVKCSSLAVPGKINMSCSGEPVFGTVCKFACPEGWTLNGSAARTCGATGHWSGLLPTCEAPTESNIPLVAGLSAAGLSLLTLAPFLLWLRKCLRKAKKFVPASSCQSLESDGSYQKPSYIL
structure (smiles),measurement,setting,value
CC1(C)[C@@H]2CC[C@@]1(C)[C@H](O)C2,outcome,[1],inactive
same,outcome,[2],inactive
same,outcome,[3],inactive
same,outcome,[4],inactive
same,outcome,[5],inactive
same,outcome,[6],inactive
O=S(=O)(O)c1ccc(O)c2ncccc12,outcome,[1],inactive
same,outcome,[2],inactive
same,outcome,[3],inactive
same,outcome,[7],inactive
same,outcome,[4],inactive
same,outcome,[5],inactive
same,outcome,[8],inactive
same,outcome,[6],inactive
C=CC(C)(CCC=C(C)C)OC=O (configuration not stated),outcome,[1],inactive
same,outcome,[2],inactive
same,outcome,[9],inactive
same,outcome,[4],inactive
same,outcome,[6],inactive
CC(C)=CCO,outcome,[1],inactive
same,outcome,[2],inactive
same,outcome,[3],inactive
same,outcome,[4],inactive
same,outcome,[5],inactive
same,outcome,[6],inactive
CCC(=O)/C=C/C1C(C)=CCCC1(C)C (configuration not stated),outcome,[1],inactive
same,outcome,[2],inactive
same,AC50,[9],21.4 µM (active)
same,AC50,[3],3.77 µM (active)
same,outcome,[5],inactive
same,AC50,[8],34.7 µM (active)
N#Cc1ccc(CC(=NNC(=O)Nc2ccc(OC(F)(F)F)cc2)c2cccc(C(F)(F)F)c2)cc1,outcome,[1],inactive
same,outcome,[10],inactive
same,outcome,[11],inactive
same,AC50,[9],26.9 µM (active)
same,outcome,[3],inactive
same,outcome,[12],inactive
same,outcome,[13],inactive
same,outcome,[14],inactive
same,outcome,[15],inactive
same,outcome,[16],inactive
same,outcome,[17],inactive
c1cc(C(c2ccc(OCC3CO3)cc2)c2ccc(OCC3CO3)cc2)ccc1OCC1CO1 (configuration not stated),outcome,[1],inactive
same,outcome,[2],inactive
same,outcome,[3],inactive
same,outcome,[6],inactive
Nc1cc([N+](=O)[O-])ccc1Cl,outcome,[1],inactive
same,outcome,[10],inactive
same,outcome,[11],inactive
same,AC50,[9],49.8 µM (active)
same,outcome,[3],inactive
same,outcome,[4],inactive
same,outcome,[5],inactive
same,outcome,[8],inactive
same,outcome,[6],inactive
same,outcome,[12],inactive
same,outcome,[13],inactive
same,outcome,[14],inactive
same,outcome,[15],inactive
same,outcome,[16],inactive
same,outcome,[17],inactive
CCCCOCCOCCOCCOCCO,outcome,[1],inactive
same,outcome,[2],inactive
same,outcome,[7],inactive
same,outcome,[4],inactive
same,outcome,[6],inactive
O=C(O)CCCCCCCC(=O)O,outcome,[1],inactive
same,outcome,[18],inactive
same,outcome,[19],inactive
same,outcome,[20],inactive
same,outcome,[5],inactive
O=C(O)C[C@H](O)C[C@H](O)/C=C/c1c(C2CC2)nc2ccccc2c1-c1ccc(F)cc1,outcome,[1],inactive
same,outcome,[10],inactive
same,AC50,[11],1.95 µM (active)
same,outcome,[7],inactive
same,outcome,[8],inactive
same,outcome,[6],inactive
same,outcome,[12],inactive
same,AC50,[13],1.43 µM (active)
same,outcome,[14],inactive
same,AC50,[15],0.551 µM (active)
same,outcome,[16],inactive
same,outcome,[17],inactive
CCC(C(=O)NC(N)=O)c1ccccc1 (configuration not stated),outcome,[1],inactive
same,outcome,[2],inactive
same,outcome,[3],inactive
same,outcome,[6],inactive
CCc1c(C)cc(N)c(CC)c1N,outcome,[1],inactive
same,outcome,[10],inactive
same,outcome,[11],inactive
same,outcome,[9],inactive
same,AC50,[3],100 µM (active)
same,outcome,[4],inactive
same,outcome,[5],inactive
same,outcome,[8],inactive
same,outcome,[6],inactive
same,outcome,[12],inactive
same,outcome,[13],inactive
same,outcome,[14],inactive
same,outcome,[15],inactive
same,outcome,[16],inactive
same,outcome,[17],inactive
CCC(=O)OCCC(C)CCC=C(C)C (configuration not stated),outcome,[1],inactive
same,outcome,[2],inactive
same,outcome,[3],inactive
same,outcome,[5],inactive
same,outcome,[8],inactive
